Our source for the activation values is PubChem BioAssay AID743287 (Broad Institute, 2014).

Screen size: about 370,000 compounds; about 2,300 (0.62%) were called active. This is one part of a sample in which actives are shown more often than they occur. Values without a mark were called inactive.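 Rule for the calls: active = lowest replicate activation of at least 40%, so every replicate reaches that level; inactive = the rest.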

This assay in a line: GLuc luminescence reporter in INS-1E cells, primary screen for activators of glucose-dependent secretion of insulin (AID 743287).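 Note: 0% = median of neutral control wells and 100% = median of IBMX positive control wells.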 The conditions noted are these: INS-1E GLuc reporter insulin secretion, 2-3 h, at 16.6 µM, hits give high values.
Regarding `O=C(CSc1nnnn1C1CCCC1)Nc1ccc2c(c1)OCCO2`, the activation was 4.25%.

In the case of `COc1ccc(S(=O)(=O)N(C)C)cc1NC(=O)COC(=O)c1n[nH]c2ccccc12`, the activation was -5.72%. Regarding `C/C=C/c1ccc([C@@H]2[C@@H](CN(C)C(C)=O)N(C(=O)C3CC3)[C@H]2CO)cc1`, the activation was -3.3%.

Consider `C[C@H]1CN([C@@H](C)CO)C(=O)c2cc(NC(=O)Cc3cn(C)c4ccccc34)ccc2O[C@@H]1CN(C)Cc1ccc(Cl)c(Cl)c1`, for which the activation is 7.56%.

Regarding `N#Cc1ccc(-c2ccc([C@@H]3[C@H]4CNC[C@@H]3N4Cc3cc(F)ccc3F)cc2)cc1`, the activation was 137% (active). The value for `CCOc1ccc(NC(=O)CSc2nc3ccccc3c(=O)n2Cc2cccs2)cc1` was 60.2%. Regarding `CCc1n[nH]c(=S)n1/N=C/c1c[nH]c2ccc(Br)cc12`, the activation is 6.23%. The value for `Cc1ccc(NC(=O)CSc2nnc(COc3ccccc3C)o2)cc1` was 6.85%; that for `COc1cccc(-c2ccc(C#N)c(SCC(=O)NCCc3ccc(Cl)cc3)n2)c1` was 108% (active). Regarding `O=C(C[C@H]1C=C[C@H](NC(=O)Nc2cc(F)ccc2F)[C@@H](CO)O1)NCc1ccccn1`, the activation is 2.32%. Next, `COc1ccc(CN2CC[C@H]3C=CC[C@@H](C(=O)N4CCOCC4)[C@H]3C2=O)cc1OC`: 9.86%; `CC(C)C#Cc1ccc2c(c1)O[C@@H](CN(C)CC1CCOCC1)[C@H](C)CN([C@H](C)CO)S2(=O)=O`: -9.43%. Next, `CNC(=S)N/N=C/c1ccc(N2CCOCC2)s1`: 8.01%; `COc1ccc(CCNC(=O)CCn2c(=O)oc3ccccc32)cc1OC`: 49.9%; `O=C(CN1CCSCC1)N/N=C/c1ccc(F)cc1`: -0.738%. Next, `COc1ccc2c3c([nH]c2c1)[C@H](CO)N(Cc1nccs1)CC31CCN(Cc2ccncc2)CC1`: 3%. `CCCCc1nc(NCc2ccccc2)c(C#N)c2c1CCCC2`: the activation is -17.4%. The value for `C[C@@H]1CN([C@H](C)CO)C(=O)c2cccc(NC(=O)c3ccncc3)c2O[C@@H]1CN(C)S(=O)(=O)c1cn(C)cn1` was 8.83%; that for `CCOC(=O)c1cc(S(=O)(=O)NCCc2ccc(OC)c(OC)c2)cn1C` was 13.8%; that for `COc1ccc(CC(N)c2csc(NC(=O)Nc3ccc(C(C)C)cc3)n2)cc1` (stereo not drawn) was 193% (active).

`COc1ccc(S(=O)(=O)N2CCOCC2)cc1NC(=O)COc1ccccc1`: the activation was 43.9% (active). The value for `COc1ccc(NC(=O)N(C)C[C@@H]2Oc3ccc(NC(=O)Nc4ccccc4)cc3CC(=O)N([C@H](C)CO)C[C@@H]2C)cc1` was -8.36%. Next, `CO[C@H]1CN(C)C(=O)c2ccc(NC(=O)C3CCCC3)cc2OC[C@H](C)N(C(=O)CC2CC2)C[C@@H]1C`: 8.95%.
